# Measured values reported in PubChem BioAssay AID1159580 (chemical genetic matrix, 2015).
# Hit rate of the full screen: of about 5,500 compounds, about 2,000 (36%) were called active. Roughly 18% stayed inconclusive and do not appear here. This is one part of the list. A number with no mark means an inactive call. No stated cut-off is given here; in the data, active means normalized growth mostly below about 0.91 (no sharp cut-off); inconclusive means no clear call, values can overlap the other calls; inactive means mostly above about 0.92.
# Assay: chemical genetic growth profiling, strain panel (AID 1159580);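 further: tested at 20 µM; growth read once vehicle control cultures reached saturation at 30 °C; 1 = growth at the plate median or of vehicle wells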
# Conditions: S. cerevisiae deletion strains, growth OD
smiles,measurement,setting,value
C=C1CC2C(CCC3(C)C(=O)CCC23)C2(C)C=CC(=O)C=C12 (stereo unspecified),normalized growth,"locus YAL021C, strain ccr4, stronger effect = lower value",0.958
same,normalized growth,"locus YAL026C, strain drs2, stronger effect = lower value",0.905 (active)
same,normalized growth,"locus YAL030W, strain snc1, stronger effect = lower value",0.949
same,normalized growth,"locus YBL061C, strain skt5, stronger effect = lower value",0.928
same,normalized growth,"locus YBR009C, strain hhf1, stronger effect = lower value",0.85 (active)
same,normalized growth,"locus YBR023C, strain chs3, stronger effect = lower value",0.941
same,normalized growth,"locus YBR171W, strain sec66, stronger effect = lower value",0.92
same,normalized growth,"locus YBR231C, strain swc5, stronger effect = lower value",0.943
same,normalized growth,"locus YBR279W, strain paf1, stronger effect = lower value",0.963
same,normalized growth,"locus YCL011C, strain gbp2, stronger effect = lower value",0.935
same,normalized growth,"locus YCL016C, strain dcc1, stronger effect = lower value",0.983
same,normalized growth,"locus YCL069W, strain vba3, stronger effect = lower value",0.927
same,normalized growth,"locus YCR088W, strain abp1, stronger effect = lower value",0.947
same,normalized growth,"locus YDL005C, strain med2, stronger effect = lower value",0.942
same,normalized growth,"locus YDL040C, strain nat1, stronger effect = lower value",0.941
same,normalized growth,"locus YDR001C, strain nth1, stronger effect = lower value",0.936
same,normalized growth,"locus YDR069C, strain doa4, stronger effect = lower value",0.944
same,normalized growth,"locus YDR137W, strain rgp1, stronger effect = lower value",0.931
same,normalized growth,"locus YDR159W, strain sac3, stronger effect = lower value",0.919
same,normalized growth,"locus YDR195W, strain ref2",0.945
same,normalized growth,"locus YDR297W, strain sur2, stronger effect = lower value",0.946
same,normalized growth,"locus YDR334W, strain swr1, stronger effect = lower value",0.896 (active)
same,normalized growth,"locus YDR335W, strain msn5, stronger effect = lower value",0.951
same,normalized growth,"locus YDR392W, strain spt3, stronger effect = lower value",0.733 (active)
same,normalized growth,"locus YEL003W, strain gim4, stronger effect = lower value",0.912 (active)
same,normalized growth,"locus YEL037C, strain rad23, stronger effect = lower value",0.917 (active)
same,normalized growth,"locus YEL061C, strain CIN8 (second series), stronger effect = lower value",0.922
same,normalized growth,"locus YER015W, strain faa2, stronger effect = lower value",0.939
same,normalized growth,"locus YER016W, strain bim1, stronger effect = lower value",0.955
same,normalized growth,"locus YER111C, strain swi4, stronger effect = lower value",0.945
same,normalized growth,"locus YER155C, strain BEM2 (second series), stronger effect = lower value",0.946
same,normalized growth,"locus YFR010W, strain ubp6, stronger effect = lower value",0.928
same,normalized growth,"locus YGL167C, strain pmr1, stronger effect = lower value",0.928
same,normalized growth,"locus YGL173C, strain kem1, stronger effect = lower value",0.95
same,normalized growth,"locus YGL227W, strain vid30, stronger effect = lower value",0.874 (active)
same,normalized growth,"locus YGL240W, strain doc1, stronger effect = lower value",0.95
same,normalized growth,"locus YGL253W, strain hxk2, stronger effect = lower value",0.944
same,normalized growth,"locus YHR013C, strain ard1, stronger effect = lower value",0.908
same,normalized growth,"locus YHR027C, strain rpn1, stronger effect = lower value",0.93
same,normalized growth,"locus YHR142W, strain chs7, stronger effect = lower value",0.905
same,normalized growth,"locus YJL092W, strain hpr5, stronger effect = lower value",0.932
same,normalized growth,"locus YJL095W, strain BCK1 (second series), stronger effect = lower value",0.952
same,normalized growth,"locus YJL115W, strain asf1, stronger effect = lower value",0.928
same,normalized growth,"locus YJL129C, strain trk1, stronger effect = lower value",0.96
same,normalized growth,"locus YJL154C, strain vps35, stronger effect = lower value",0.936
same,normalized growth,"locus YJL164C, strain tpk1, stronger effect = lower value",0.916 (active)
same,normalized growth,"locus YJL166W, strain qcr8, stronger effect = lower value",0.962
same,normalized growth,"locus YJL187C, strain SWE1, stronger effect = lower value",0.939
same,normalized growth,"locus YKL160W, strain elf1, stronger effect = lower value",0.998
same,normalized growth,"locus YKR026C, strain gcn3, stronger effect = lower value",0.939
same,normalized growth,"locus YKR091W, strain srl3, stronger effect = lower value",0.95
same,normalized growth,"locus YLL001W, strain dnm1, stronger effect = lower value",1.01
same,normalized growth,"locus YLL026W, stronger effect = lower value",0.936
same,normalized growth,"locus YLL041C, strain sdh2, stronger effect = lower value",0.939
same,normalized growth,"locus YLR027C, strain aat2, stronger effect = lower value",0.98
same,normalized growth,"locus YLR221C, strain rsa3, stronger effect = lower value",0.992
same,normalized growth,"locus YLR258W, strain gsy2, stronger effect = lower value",0.945
same,normalized growth,"locus YLR262C, strain YPT6 (second series), stronger effect = lower value",0.925
same,normalized growth,"locus YLR320W, strain mms22, stronger effect = lower value",0.991
same,normalized growth,"locus YLR342W, strain FKS1, stronger effect = lower value",0.929
same,normalized growth,"locus YLR357W, strain rsc2, stronger effect = lower value",0.991
same,normalized growth,"locus YLR370C, strain arc18, stronger effect = lower value",0.937
same,normalized growth,"locus YLR384C, strain iki3, stronger effect = lower value",0.925
same,normalized growth,"locus YML120C, strain ndi1, stronger effect = lower value",0.96
same,normalized growth,"locus YMR058W, strain fet3, stronger effect = lower value",0.929
same,normalized growth,"locus YMR125W, strain sto1, stronger effect = lower value",0.989
same,normalized growth,"locus YMR129W, stronger effect = lower value",0.928
same,normalized growth,"locus YMR205C, strain PFK2, stronger effect = lower value",0.992
same,normalized growth,"locus YMR231W, strain pep5, stronger effect = lower value",0.946
same,normalized growth,"locus YNL071W, strain lat1, stronger effect = lower value",0.883 (active)
same,normalized growth,"locus YNL209W, strain ssb2, stronger effect = lower value",0.957
same,normalized growth,"locus YNL248C, strain rpa49, stronger effect = lower value",1
same,normalized growth,"locus YNL322C, strain KRE1 (second series), stronger effect = lower value",0.934
same,normalized growth,"locus YNR049C, strain mso1, stronger effect = lower value",0.932
same,normalized growth,"locus YOR001W, strain rrp6, stronger effect = lower value",0.881 (active)
same,normalized growth,"locus YOR070C, strain gyp1, stronger effect = lower value",0.938
same,normalized growth,"locus YOR080W, strain dia2, stronger effect = lower value",0.934
same,normalized growth,"locus YOR083W, strain WHI5, stronger effect = lower value",0.994
same,normalized growth,"locus YOR106W, strain vam3, stronger effect = lower value",0.969
same,normalized growth,"locus YOR265W, strain rbl2, stronger effect = lower value",0.948
same,normalized growth,"locus YOR270C, strain vph1, stronger effect = lower value",0.895
same,normalized growth,"locus YOR290C, strain snf2, stronger effect = lower value",0.941
same,normalized growth,"locus YPL051W, strain arl3, stronger effect = lower value",0.988
same,normalized growth,"locus YPL078C, strain atp4, stronger effect = lower value",1
same,normalized growth,"locus YPL106C, strain sse1, stronger effect = lower value",0.95
same,normalized growth,"locus YPL240C, strain hsp82, stronger effect = lower value",0.969
